Source: PubChem (National Center for Advancing Translational Sciences (NCATS))
A selection: hits, their analogues and other compounds. The true share with any hit is near 19%.
IL-1B inflam inh: inhibitors of inflammasome signaling (IL-1 beta secretion); activity change, % at 57.5 µM; actives 4.7% (n = 360,000); THP-1 LPS/ATP IL-1B secretion, AlphaLISA, 16 h; hits give low values; in the data active = activity change below about -50%; inconclusive = mostly about -30% to -49%; note: % is set by controls: 0 for no effect and ±100 for the full control effect
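THP-1 cells pretreated 1 hr with compounds (up to 57.5 uM final), then stimulated with LPS (250 ng/mL final) plus ATP (1.25 mM final); secreted IL-1B measured by AlphaLISA after 16 hr, decreased signal indicating inhibition.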
MCF10A rerep: DNA re-replication induction in MCF 10a cells; actives 2.9% (n = 350,000); MCF 10A DNA re-replication, Hoechst nuclear intensity, 48 h; Potency, µM (highest dose often 46.1 µM), for inactives: top-dose activity, positive = re-replication, hits mostly activators; note: potency is the fitted concentration of half-maximal effect; % of control where 0% means no effect; nearly all actives have a fitted effect of over 50% in size
TDP1 cell CPT: DT40-hTDP1 cell growth loss with CPT; chicken DT40 Tdp1-/-;hTDP1 cells + 20 nM CPT, ATP luminescence, 48 h; Potency, µM (top dose mostly 46.2 µM), inactives show top-dose activity change, negative = growth inhibition, actives largely listed as inhibitors; actives 12% (n = 420,000); AID 686979; note: potency is the fitted concentration of half-maximal effect; % is set by controls: 0 for no effect and ±100 for the full control effect; nearly all actives have a fitted effect of over 55% in size
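Chicken DT40 Tdp1-/- cells stably complemented with human TDP1 were seeded at 400 cells/well in medium containing 20 nM camptothecin, exposed to pin-transferred compounds, and grown at 37 °C for at least 48 hr. Viability was read as ATP luminescence.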
BCR signal inh: blocks chronic active B-cell receptor signaling | Potency, µM (highest dose often 46.1 µM), without a hit: at the highest dose activity change, negative = inhibition, hits mostly inhibitors | actives 0.05% (n = 340,000) | ABC-DLBCL IkBa-CBG/CBR reporter, luminescence ratio, 4 h; active = well fitted inhibition curve with a large enough effect in the signal ratio, with a control signal flat, not every such curve was filed as active; inconclusive = small, poorly fitted or top-dose-only effect, or effect the other way, or a change in a side signal; the % refers to the signal ratio;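 note: potency is the fitted concentration of half-maximal effect; plate controls were basal doxycycline-induced cells for no effect and cells given 10 µM MG132 for full effect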
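TMD8 human ABC-DLBCL cells with doxycycline-inducible IκBα–green luciferase fusion and unfused red luciferase, in 0.5% FBS medium; compounds up to 46 uM, 4 h at 37C. Green/red luminescence ratio, filter-overlap corrected, fitted to concentration-response curves.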
TDP1 cell noCPT: qHTS for Inhibitors of human tyrosyl-DNA phosphodiesterase 1 (TDP1): qHTS in cells in absence of CPT; Potency, µM (top dose mostly 46.2 µM), for the others: top-dose activity change, negative = growth inhibition, most hits filed as inhibitors; actives 15% (n = 420,000); DT40 Tdp1-/- hTDP1 cells, no CPT, ATP luminescence, 48 h; AID 686978, 2013; note: potency is the fitted concentration of half-maximal effect; % is set by controls: 0 for no effect and ±100 for the full control effect; nearly all actives have a fitted effect of over 55% in size
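Cells were dispensed at 400 per well, compounds added by pin tool, plates incubated ≥48 hr at 37 °C, then CellTiter-Glo added for 30 min at room temperature before luminescence reading. Line: DT40 Tdp1-/- complemented with hTDP1; camptothecin omitted.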
SW480 rerep: induces DNA re-replication in SW480 colon adenocarcinoma cells. SW480 DNA re-replication, Hoechst DNA content imaging, 48 h. Potency, µM (titrated, usually from 46.1 µM), without a hit: top-dose re-replication activation, usual class: activators. actives 1.8% (n = 340,000). AID 624297; note: potency is the fitted concentration of half-maximal effect; % of control where 0% means no effect; nearly all actives have a fitted effect of over 55% in size
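Quantitative HTS format with DMSO vehicle controls; 48 hr drug incubation at 37 C, then 40 min Hoechst staining and scanning imager measurement at 405 nm excitation.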
* marks the source's active call; other numbers are inactive results; i = inactive; ? = inconclusive; . = not tested or not shown; [ ] = another dose, or the depositor's remark. Unless noted, calls come from the whole dose curve; as a rule, active = well fitted curve in the direction sought with a large enough effect; inconclusive = small, poorly fitted or top-dose-only effect, or another doubt; inactive = no such curve, though single readings can be large; an effect the other way counts as inactive or inconclusive.

SMILES	IL-1B inflam inh	MCF10A rerep	TDP1 cell CPT	BCR signal inh	TDP1 cell noCPT	SW480 rerep
Cc1ccc(CNc2nc3ccccc3c3nc(-c4cccc(C)c4)nn23)cc1	.	.	2%	.	-24%	.
Cc1ccc(S(=O)(=O)N(C)c2ccc(C(=O)NCC(c3cccs3)N3CCOCC3)cc2)cc1 (centres undefined)	-6	-3%	21µM*	7%	?	4%
COC(=O)[C@]1(CC(C)C)N[C@H](c2ccc(-c3ccc(Cl)c(Cl)c3)cc2)[C@@H]2C(=O)N(C)C(=O)[C@@H]21	?	21%	?	-8%	18µM*	7%
CCCc1cc(=O)[nH]c(SCC(=O)N2N=C(c3ccc(Cl)cc3)CC2c2ccco2)n1 (centres undefined)	?	?	?	4%	?	-8%
CCOc1ccc(C(=O)NC2CC(=O)N(c3ccc(C)cc3)C2)cc1OCC (centres undefined)	.	.	-5%	-3%	?	.
COc1ccc(-c2nc(SCC(=O)Nc3ccc4c(c3)OCCO4)c(-c3ccccc3)[nH]2)cc1	.	.	?	.	23µM*	.
CCn1c(-c2cccc(OC)c2)nc2cc(NC(C)=O)cc(C(=O)N(C)CC3COCCO3)c21 (centres undefined)	.	.	2%	.	-17%	.
COc1ccc(-c2nc(C)ncc2N=Nc2ccccc2)cc1	?	?	?	-14%	-44%	2%
Cc1cccc(NC(=O)c2ccc(N3C(=O)C4CCCCC4C3=O)cc2)c1C (centres undefined)	3	4%	-5%	-1%	9%	-26%
CN(C(=O)c1cc2ccccc2o1)c1c(N)n(Cc2ccccc2)c(=O)[nH]c1=O	18	-3%	?	?	-1%	-9%
O=C(COC(=O)Cc1ccsc1)Nc1ccc(Br)cc1F	0	-6%	-8%	?	1%	-5%
Cc1ccc(C(=O)NC(=S)N(C)C2CCCCC2)cc1	?	10%	-24%	?	-32%	1%
CC(=O)Nc1ccc(-c2csc(NNC(=O)c3ccccc3)n2)cc1	?	?	12µM*	?	1.3µM*	7%
COc1ccccc1C1NC(c2ccc3c(c2)OCO3)=CC(c2cc(Cl)ccc2O)N1 (centres undefined)	.	.	7.9µM*	.	4µM*	.
CC(=O)c1ccc(N2CCN(C(=O)CCCCn3c(=O)[nH]c4ccsc4c3=O)CC2)cc1	.	.	13µM*	.	23µM*	.
COC1=C(C)C(O)=C(C(=O)/C=C/c2ccccc2)C(=O)C1(C)C	?	?	?	-27%	?	-3%
COc1ccc(CN2C(=O)C(CC(=O)NC3CCCC3)CC(C(=O)N3CCOCC3)=C2C)cc1 (centres undefined)	-13	.	-16%	.	-9%	.
CC1Cc2cc(-c3csc(NC(=O)Cc4ccccc4)n3)ccc2N1S(C)(=O)=O (centres undefined)	-84*	16%	16µM*	-28%	10µM*	2%
O=C1C=CC(=O)N1Cc1ccccc1	-73*	?	1µM*	-3%	2.3µM*	?
N#Cc1c2c(c(NCCN3CCOCC3)n3c1nc1ccccc13)CCCC2	-23	-1%	?	8%	?	3%
CCOC(=O)Cc1csc(NC(=O)Nc2ccc(F)cc2)n1	1	-1%	?	?	18µM*	-3%
CCCCN1C(=O)C(CC(=O)NCCc2ccccn2)CC(C(=O)N(CC)CC)=C1C (centres undefined)	32	.	-2%	.	-19%	.
CCn1c2c(c(=O)n3ncc(C(=O)N4CCN(c5ccc(Cl)cc5)CC4)c13)CN(Cc1ccc(OC)cc1)CC2	.	.	2.3µM*	.	1.6µM*	.
O=c1[nH]c(CN2CCCC2)nc2sc3c(c12)CCC3	-2	5%	-28%	1%	-1%	1%
CCc1cc2c(=O)c(-c3ccc4c(c3)OCCO4)c(C)oc2cc1OS(C)(=O)=O	-27	?	?	?	26µM*	?
SMILES	IL-1B inflam inh	MCF10A rerep	TDP1 cell CPT	BCR signal inh	TDP1 cell noCPT	SW480 rerep
O=C1c2ccccc2C(=O)c2c(Nc3ccc(CCO)cc3)ccc(O)c21	?	-12%	?	-1%	16µM*	0%
CCn1c(=O)c2cc(C(=O)Nc3cccc(C(F)(F)F)c3)sc2c2ccccc21	.	.	7.3µM*	.	9.2µM*	.
CCc1ccc(-n2c(SCc3nc(-c4cc(OC)ccc4OC)no3)nnc2-c2ccccc2)cc1	.	.	18µM*	.	21µM*	.
CCN(CC(=O)Nc1ccc(OC)cc1)C(=O)Cc1ccsc1	4	-4%	19%	0%	2%	-4%
CCCCOc1ccc(CC(=O)N(C)OC)cc1	.	.	-4%	.	-29%	.
COc1cccc(C(=O)Nc2ccc3nc(N4CCC(C)CC4)cc(C)c3c2)c1	.	.	12µM*	.	21µM*	.
O=C(/C=C/c1ccccc1Cl)Nc1cccc(S(=O)(=O)NC2=NCCCCC2)c1	-64*	22%	?	?	?	0%
CCC(C)NC(=O)c1c(-c2ccccc2)c(-c2ccccc2)nn(C)c1=O (centres undefined)	.	.	-7%	.	-4%	.
Cc1ccc(-c2nc(Nc3ccc(N4CCOCC4)cc3)c3ccccc3n2)cc1	.	?	?	?	23µM*	-14%
CCCN(CCC)CCCNC(=O)c1cc2c(=O)n(CC)c3ccccc3c2s1	-63*	?	?	-4%	?	?
CSCCCN1CCCC(CO)(Cc2ccc(F)cc2)C1 (centres undefined)	-11	0%	-11%	?	-23%	-1%
C=C1C=C(C(F)F)n2ncc(C(=O)NCc3ccc(OC)cc3)c2N1	.	.	11µM*	.	?	.
COc1ccc(CNC(=O)c2cc3sccc3n2Cc2ccc(C)cc2)cc1	.	.	-28%	.	-64%	.
c1ccc(C[n+]2ccc3ccccc3c2)cc1	24	9%	10µM*	.	16µM*	-14%
COC(=O)C1(C(=O)OC)C[C@H](/C=C/c2ccccc2)N(Cc2ccccc2OC)[C@@H]1c1ccc(F)cc1	27	.	?	.	?	.
